Screening data: PubChem BioAssay, National Center for Advancing Translational Sciences (NCATS)
HP1b chromo inh = HTS for Inhibitors of HP1-beta Chromodomain Interactions with Methylated Histone Tails; Chromobox protein homolog 1 (Homo sapiens), P83916; AlphaScreen HP1-beta / biotin-H3K9me3 peptide binding; Potency, µM (series often up to 114 µM), without a hit: at the top dose activity change, negative = inhibition, hits mostly inhibitors; 0.56% of 390,000 active; AID 540317, 2011; also: nearly all actives have a fitted effect of over 70% in size
Target sequence (P83916 whole entry, looked up): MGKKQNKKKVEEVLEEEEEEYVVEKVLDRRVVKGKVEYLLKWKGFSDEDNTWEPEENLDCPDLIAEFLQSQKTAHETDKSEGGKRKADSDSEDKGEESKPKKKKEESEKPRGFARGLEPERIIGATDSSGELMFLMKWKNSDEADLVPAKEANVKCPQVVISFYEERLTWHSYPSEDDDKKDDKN
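HP1-beta protein (50 nM final) preincubated 30 min at room temperature with biotinylated H3(1-18)K9me3 peptide (50 nM) in PBS pH 7.4, 0.01% Tween-20, then compound added for 30 min. AlphaScreen streptavidin donor/nickel chelate acceptor beads (10 ug/mL final), 30 min dark, luminescence read.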
L3MBTL1 inh = qHTS Assay for the Inhibitors of L3MBTL1 | Lethal(3)malignant brain tumor-like protein 1 (Homo sapiens), Q9Y468 | AlphaScreen L3MBTL1–H3K9me1 peptide binding | Potency, µM (top dose mostly 57.1 µM), inactives show top-dose activity, negative = inhibition, usual class: inhibitors | 0.66% of 230,000 active; also: % is scaled to controls: 0 for no effect and ±100 for the full control effect; nearly all actives have a fitted effect of over 60% in size
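L3MBTL1 50 nM + b-AHA-H3(1-15)K9me1 75 nM, 30 min RT; compound added, 30 min RT; streptavidin donor/Ni-chelate acceptor beads 10 ug/mL each final, 30 min RT dark; AlphaScreen read.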
BAZ2B inh = qHTS Assay for Inhibitors of BAZ2B | Bromodomain adjacent to zinc finger domain protein 2B (Homo sapiens), Q9UIF8 | Potency, µM (series often up to 114 µM), without a hit: at the highest dose activity change, negative = inhibition, actives largely listed as inhibitors | AID 504333, 2011 | AlphaScreen BAZ2B-H3K14Ac peptide displacement | 4.4% of 360,000 active; also: % is scaled to controls: 0 for no effect and ±100 for the full control effect; nearly all actives have a fitted effect of over 60% in size
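AlphaScreen displacement: compounds (up to 110uM) incubated 30 min at room temperature with a preformed 50 nM BAZ2B/50 nM biotinylated H3K14Ac peptide complex in PBS pH 7.4 with Tween-20. Donor and acceptor beads at 10 ug/mL final added, 20 min light-protected before reading.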
VDR inhibitor = Inhibitors of the vitamin D receptor (VDR): qHTS; Vitamin D3 receptor (Homo sapiens), P11473; VDR-SRC2-3 peptide fluorescence polarization, 2 h; Potency, µM, for inactives: max response, negative = inhibition, most hits filed as inhibitors; 0.93% of 400,000 active; AID 504847, 2011; also: % is scaled to controls: 0 for no effect and ±100 for the full control effect
Target sequence (P11473 whole entry, looked up): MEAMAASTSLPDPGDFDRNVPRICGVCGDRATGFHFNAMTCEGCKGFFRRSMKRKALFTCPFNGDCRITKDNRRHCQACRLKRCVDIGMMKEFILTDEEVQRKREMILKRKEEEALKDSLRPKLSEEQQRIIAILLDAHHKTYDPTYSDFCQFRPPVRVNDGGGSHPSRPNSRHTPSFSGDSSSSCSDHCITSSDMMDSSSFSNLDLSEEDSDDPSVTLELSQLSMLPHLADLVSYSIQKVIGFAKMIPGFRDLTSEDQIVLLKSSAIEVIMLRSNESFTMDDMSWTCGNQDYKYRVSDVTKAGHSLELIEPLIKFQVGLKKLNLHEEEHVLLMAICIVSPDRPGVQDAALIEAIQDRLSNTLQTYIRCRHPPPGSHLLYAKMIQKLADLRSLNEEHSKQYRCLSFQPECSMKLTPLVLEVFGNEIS
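After 23 nl compound addition and a short centrifugation, plates sat for 2 hours at ambient temperature; polarization of fluorescence then indicated loss of VDR binding to peptide SRC2-3.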
PLK1 PBD inh = qHTS for Inhibitors of PLK1-PDB (polo-like kinase 1 - polo-box domain): Primary Screen; 2.8% of 360,000 active; Plk1 PBD binding of FITC phosphopeptide, fluorescence polarization; Potency, µM, inactives show max response, negative = inhibition, actives largely listed as inhibitors; also: series mostly up to about 57 µM; % is scaled to controls: 0 for no effect and ±100 for the full control effect; nearly all actives have a fitted effect of over 65% in size
JMJD2A Tudor = qHTS Assay for Inhibitors of JMJD2A-Tudor Domain; Lysine-specific demethylase 4A (Homo sapiens), O75164; AlphaScreen JMJD2A-Tudor / H3K4me3 peptide binding; Potency, µM (highest dose often 114 µM), for inactives: at the top dose activity change, negative = inhibition, hits mostly inhibitors; 4.4% of 390,000 active; also: % is scaled to controls: 0 for no effect and ±100 for the full control effect; nearly all actives have a fitted effect of over 50% in size
* = called active by the depositor; ? = inconclusive; nt = not tested or not shown; [ ] = remark or other dose. Shown are actives, neighbours in structure and some others; about 6.9% of the full set was active somewhere. Calls follow the shape of the dose curve; as a rule, active = well fitted curve in the direction sought with a large enough effect; inconclusive = small, poorly fitted or top-dose-only effect, or another doubt; inactive = no such curve, though single readings can be large; an effect the other way counts as inactive or inconclusive. Potency is read from the fitted curve at half-maximal effect.

SMILES	HP1b chromo inh	L3MBTL1 inh	BAZ2B inh	VDR inhibitor	PLK1 PBD inh	JMJD2A Tudor
Cc1ccccc1CN1C(=O)c2ccccc2S(=O)c2ccc(C(=O)NC3CCC(C)CC3)cc21 (stereo not drawn)	17%	nt	0%	-9%	nt	-19%
C/C=C/COC(=O)c1[nH]c2c(c1C)C(=O)CC(c1ccco1)C2 (stereo not drawn)	-8%	?	50µM*	?	?	50µM*
CCOC(=O)C(=O)Nc1ccc2c(c1)OCO2	35%	nt	-25%	5%	-11%	-16%
CCc1ccc(NC(=O)c2cc(-c3ccc(F)cc3)on2)cc1	6%[57 µM]	nt	-9%	-4%	-18%	-8%
COc1ccc(-c2nnn(Cc3ccccc3F)n2)cc1	236%	28%	85%	-6%	-6%	146%
Cn1cccc1/C=C1\SC(=S)N(NC(=O)c2ccc(F)cc2)C1=O	-38%	?	35µM*	23%	24%	?
CN1CCN(C(=O)c2cnn3c2NC(c2ccccc2)CC3C(F)(F)F)CC1 (stereo not drawn)	32%	-7%	3%	1%	1%	-7%
CSC1=C(C#N)C(c2ccc(C(C)C)cc2)CC(=O)N1 (stereo not drawn)	21%	nt	-1%	3%	-3%	-17%
COC(=O)c1ccc(/C=N/NC(=S)NC(C)C)cc1	-11%	nt	0%	25µM*	13µM*	-18%[11.4 µM]
OCCn1c(-c2ccc(F)cc2)csc1=Nc1ccccc1	?	-24%	25µM*	-29%	-1%	?
O=C(O)c1cccc(NC(=S)N/N=C/c2ccccc2OCc2ccc(Br)cc2)c1	?	-23%	50µM*	?	24µM*	50µM*
Cc1ccc(S(=O)(=O)N2CC=C(C(=O)NC3CCCC3)CC2)cc1	23%	nt	-3%	?	27µM*	?
Cc1cn2c(=O)cc(COC(=O)c3ccc(NC(=O)COc4ccccc4C)cc3)nc2s1	27%	nt	-11%	11%	nt	-3%
Oc1ccc(N2CCN(C(c3ccc(Cl)cc3)c3nnnn3Cc3ccc(F)cc3)CC2)cc1 (stereo not drawn)	?	nt	nt	-10%	nt	40µM*
COc1ccc(CN2C[C@]3(CO)O[C@@H](CO)C[C@@H]3S2(=O)=O)cc1	43%	5%	nt	-18%	-2%	-2%
O=C1c2ccccc2NC(c2ccc3c(c2)OCO3)N1Cc1ccco1 (stereo not drawn)	12%[57 µM]	nt	nt	?	nt	-13%[57.1 µM]
COc1ccccc1NC(=O)CSc1ccc(-c2ccc(-n3cccn3)cc2)nn1	15%	-5%	?	7%	0%	-8%
COC(=O)c1ccccc1NC(=O)CSc1n[nH]c(-c2cccnc2)n1	-8%	7%	-2%	-16%	21µM*	?
O=C(CN1CCCCCC1)Nc1ccccc1F	?	4%	56µM*	-6%	-8%	2.2µM*
CCOc1cc(N2CCOCC2)c(OCC)cc1NC(=O)C(C)Oc1ccccc1 (stereo not drawn)	-17%[57 µM]	-26%	nt	12%	-5%	35µM*
OCCn1c(-c2ccc3c(c2)OCO3)csc1=Nc1ccccc1	?	-9%	40µM*	-19%	-17%	40µM*
CCSc1nnc(NC(=O)c2cnccn2)s1	35%	12%	22%	14%	-9%	79µM*
FC(F)(F)c1cc(NC(=S)Nc2ccc3cc4ccccc4cc3c2)cc(C(F)(F)F)c1	nt	nt	nt	22µM*	nt	nt
CN(C)CCCN1c2ccccc2Sc2ccc3ccccc3c21	7%	nt	nt	-6%	-1%	-33%
CC1(C)OCC([C@H](O)C2=CCCCC2=O)CO1	nt	nt	nt	12%	nt	nt
SMILES	HP1b chromo inh	L3MBTL1 inh	BAZ2B inh	VDR inhibitor	PLK1 PBD inh	JMJD2A Tudor
O=S1(=O)C=C(Sc2nc3ccccc3s2)c2ccccc21	52%	nt	-1%	13µM*	2.7µM*	-16%
CCOc1ccc(N(CC)S(=O)(=O)N2CCCC(C(=O)NCCc3ccccc3OC)C2)cc1 (stereo not drawn)	1%	nt	-14%	13%	nt	-18%
CC(C)(C)c1ccc(-c2n[nH]c(=S)n2Cc2ccccc2)cc1	30%	nt	-11%	18%	-1%	-4%
O=C(/C=N/O)NCCCN1CCCCCC1	17%	nt	50µM*	6%	0%	?
CC(=O)Nc1cccc(-c2csc(NCc3ccccc3)n2)c1	?	-13%	20µM*	-10%	-10%	13µM*
COc1ccc2[nH]c(=O)c(-c3noc(-c4ccccc4)n3)cc2c1	43%	-10%	50µM*	-1%	-8%	?
CCN1C(=O)/C(=C2/C=Cc3ccccc3N2CC)SC1=S	?	nt	7.9µM*	-19%	-6%	11µM*
Cc1cccc(N2C(=O)C(Cl)=C(N3CCOCC3)C2=O)c1	56%	3%	2%	?	-13%	-13%
O=C(COc1ccc(Br)cc1)OCCN1CCCCC1	60%	-2%	-4%	-6%	-10%	-5%
O=C(Nc1nc2n(n1)C(c1ccccc1)C=C(c1ccccc1)N2)c1ccco1 (stereo not drawn)	15%	-25%	25µM*	2%	-11%	-29%
N#CC(C#N)=C1C=CC=CN1/C(=C\c1ccco1)C(=O)c1ccccc1	15%	?	0%	14µM*	12µM*	-31%
Cn1c(=O)c(-c2ccccc2)c(O)c2ccccc21	41%	nt	-5%	-1%	-1%	-6%
COc1cccc(Sc2ccccc2CN(C)C)c1	?	5%	5%	12%	-7%	-29%
Cc1cc(NC(=O)CSc2cn(CCNC(=O)c3ccccc3)c3ccccc23)no1	8.9µM*	nt	7%	-10%	?	22µM*
Cc1ccc(NC(=O)CSC2=C(C#N)C(c3ccco3)CC(=O)N2)cc1 (stereo not drawn)	24%	nt	?	-15%	-7%	-14%
c1ccc(OCc2ccc(CCCN3CCOCC3)cc2)cc1	6%	nt	-5%	-7%	-5%	-19%
CCC(/C=C1\Sc2ccc(OC)cc2N1CCO)=C\c1sc2ccc(OC)cc2[n+]1CCO	40µM*	?	13µM*	79µM*	?	22µM*
Cc1ccccc1CN1c2ccccc2-c2nc(SCC(=O)c3ccccc3)ncc2S1(=O)=O	2%	nt	3%	7%	nt	-9%
CCc1nnc2c(Nc3ccc(N(CC)CC)cc3C)nc3ccccc3n12	?	nt	32µM*	-3%	nt	16µM*
